Test [1] in a line: resazurin metabolic signal in HepG2 cells – cell-based, resazurin fluorescence, 24 h, PK04 Diversity Set, profiling panel (AID 1172). Also: test concentration not given here. As to conditions: HepG2 viability, higher = more signal. On the technique in general: Alamar Blue is a resazurin reagent that responds to reducing activity.
Test [2] is described as follows: budding yeast growth changes without added modifier – OD600, strain BY4716, 24 h, basal condition, primary screen (AID 1173). As to conditions: S. cerevisiae BY4716 growth, OD600, 24 h; higher = more signal, called active from +8 up or from −8 down.
A short description of test [3]: viability profiling in MM1S myeloma cells – cell-based, resazurin fluorescence, basal, 24 h, PK04 Diversity Set, profiling panel (AID 1174).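 Also: MM1S multiple myeloma cell line; test concentration not given here.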 As to conditions: higher = more signal, called active from +8 up or from −8 down.
Test [4] deals with Dihydroorotate dehydrogenase (quinone), mitochondrial (Plasmodium falciparum (isolate 3D7)) (UniProt Q08210). The test is described as follows: inhibition of P. falciparum DHODH – biochemical, C-terminal His tag, absorbance 600 nm, primary screen (AID 1175).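 Also: recombinant parasite enzyme with a five histidine tag at its C terminus; test concentration not given here.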 As to conditions: PfDHODH enzyme, DCIP absorbance 600 nm; higher = more signal, called active from +8 up or from −8 down.
Test [5] in a line: inhibition of PAO1 biofilm formation – strain PAO1, LB-PBS medium, absorbance 600 nm, primary screen (AID 1176). Also: test concentration not given here. Particulars: P. aeruginosa PAO1 growth/biofilm, A600, 12 h; higher = more signal.
Test [6] is described as follows: growth modulation of vineyard yeast isolate – strain RM11-1a, OD600, basal, 24 h, primary screen (AID 1177).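 Also: cultures grown under basal conditions with no added stressor; test concentration not given here.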 Particulars: S. cerevisiae RM11-1a growth, OD600, 24 h; higher = more signal, called active from +8 up or from −8 down.
Test [7] in a line: growth of efflux-deficient E. coli DRC39 – strain DRC39, OD650, 24 h, E. coli filamentation inducers, primary screen (AID 1178).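 Also: growth measured as culture turbidity by optical density at 650 nm; test concentration not given here.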 As to conditions: E. coli DRC39 acrAB, higher = more signal, called active from +8 up or from −8 down.
A short description of test [8]: growth of efflux-deficient E. coli DRC39 – strain DRC39, OD650, 48 h, E. coli filamentation inducers, primary screen (AID 1179).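 Also: screen aims at cell division blockers that make cells filament.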 As to conditions: E. coli DRC39 delta-acrAB growth, higher = more signal, called active from +8 up or from −8 down.
The nature of test [9]: viability profiling in RPMI8226 myeloma cells – cell-based, resazurin fluorescence, basal, 24 h, PK04 Diversity Set, profiling panel (AID 1180).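 Also: RPMI8826 multiple myeloma cell line at 5000 cells per well; test concentration not given here.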 As to conditions: higher = more signal.
Test [10] has as its target E3 ubiquitin-protein ligase XIAP (Homo sapiens) (UniProt P98170). The test is described as follows: small molecules binding XIAP protein – biophysical, small-molecule microarray, fluorescence 635 nm, primary screen (AID 1181).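 Also: score merges 667 nm emission and signal to noise over triplicate slides.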 Particulars: higher = more signal.

Active and inactive are the calls of the source. Unless noted, no rule for the calls is given here.

E3 ubiquitin-protein ligase XIAP (Homo sapiens), sequence (P98170 whole entry, looked up): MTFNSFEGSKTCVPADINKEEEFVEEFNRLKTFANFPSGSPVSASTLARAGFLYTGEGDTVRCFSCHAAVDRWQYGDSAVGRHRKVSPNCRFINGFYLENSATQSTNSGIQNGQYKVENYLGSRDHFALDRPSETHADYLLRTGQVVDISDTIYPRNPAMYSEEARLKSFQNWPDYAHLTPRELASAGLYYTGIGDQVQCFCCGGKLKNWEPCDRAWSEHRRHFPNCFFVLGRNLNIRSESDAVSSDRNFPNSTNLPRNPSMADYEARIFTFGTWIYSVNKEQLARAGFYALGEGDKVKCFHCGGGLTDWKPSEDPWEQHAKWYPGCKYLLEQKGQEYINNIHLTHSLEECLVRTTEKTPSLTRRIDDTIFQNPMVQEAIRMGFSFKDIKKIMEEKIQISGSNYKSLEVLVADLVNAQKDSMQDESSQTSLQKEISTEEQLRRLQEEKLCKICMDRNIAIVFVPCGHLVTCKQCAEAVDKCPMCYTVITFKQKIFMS
Dihydroorotate dehydrogenase (quinone), mitochondrial (Plasmodium falciparum (isolate 3D7)), sequence (Q08210 whole entry, looked up): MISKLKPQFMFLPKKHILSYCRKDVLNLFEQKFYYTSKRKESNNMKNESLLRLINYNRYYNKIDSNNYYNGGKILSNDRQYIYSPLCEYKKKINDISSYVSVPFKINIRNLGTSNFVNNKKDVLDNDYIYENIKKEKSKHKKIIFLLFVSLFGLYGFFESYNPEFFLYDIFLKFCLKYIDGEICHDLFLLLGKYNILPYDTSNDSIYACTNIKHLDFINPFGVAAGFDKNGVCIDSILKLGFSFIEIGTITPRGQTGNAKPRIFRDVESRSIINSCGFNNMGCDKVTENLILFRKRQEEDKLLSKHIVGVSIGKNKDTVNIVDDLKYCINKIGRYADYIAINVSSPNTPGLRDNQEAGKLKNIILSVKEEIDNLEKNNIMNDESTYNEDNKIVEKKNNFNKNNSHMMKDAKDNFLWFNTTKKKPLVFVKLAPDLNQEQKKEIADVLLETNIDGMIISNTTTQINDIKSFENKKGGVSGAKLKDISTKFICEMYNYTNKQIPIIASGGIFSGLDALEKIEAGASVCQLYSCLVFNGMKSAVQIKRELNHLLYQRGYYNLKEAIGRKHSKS

As to `C=CCC(OC(C)=O)[C@@H]1[C@@H](N(Cc2ccc(-c3ccccc3)cc2)C(=O)Cc2ccc(F)cc2)c2cc(OCCCO)ccc2N1C(=O)c1ccc(-c2ccccc2)cc1` (stereo not given in full), the z-score was 1.27 in test [1]; -1.65 (inactive) in test [2]; 1.4 (inactive) in test [3]; -0.124 (inactive) in [5]; -1.34 (inactive) in test [6]; 0.904 (inactive) in [7]. Moreover, the z-score in [8] was 1.6 (inactive); in test [9], 1.48. The composite z-score in test [4] was -1.46 (inactive); in [10], -0.296.

Take `C=CCNC(=O)[C@H]1[C@@H]2C(=O)O[C@@H](c3ccccc3)[C@@H](c3ccccc3)N2[C@@H](c2ccc(OCCO)cc2)[C@]12C(=O)Nc1ccc(C#CC3=CCCCC3)cc12`: the z-score in test [1] is 0.735; in test [2] it was 2.06 (inactive); in [3] it was -1.21 (inactive); in test [5], 0.269 (inactive); in test [6] it was 2.97 (inactive); in test [7], 0.0358 (inactive). Further, the z-score is -0.198 (inactive) in test [8] and -2.77 in test [9]. The figures for the composite z-score in test [4] and in test [10] were 0.472 (inactive) and 0.0435, respectively.

Consider `CCOC(=O)C[C@H]1[C@H](OC(=O)Cc2ccc3c(c2)OCO3)[C@@H](NC(=O)c2ccc3ccccc3c2)c2cc(OCCCO)ccc2N1C(=O)c1ccccc1`, for which the z-score was 0.898 in [1]; -0.206 (inactive) in [2]; -1.09 (inactive) in test [3]; 0.69 (inactive) in test [5]; 0.738 (inactive) in [6]; -0.241 (inactive) in test [7]. In addition, the z-score was 0.15 (inactive) in test [8] and -0.52 in [9]. The composite z-score in [4] is -0.777 (inactive); in [10], -0.0426.

Regarding `COc1cc(CO)cc(I)c1O[C@H]1C=C(C(=O)NCCO)C[C@@H](N(CCN2CCOCC2)C(=O)C2CCOC2)[C@@H]1O` (stereo not given in full), the z-score in test [1] is 1.66; in test [2], -2.49 (inactive); in test [3], 0.85 (inactive); in test [5] it was 0.355 (inactive); in test [6], 0.0222 (inactive); in test [7], 2.68 (inactive). The z-score in test [8] is 1.5 (inactive); in test [9], 0.923. The figures for the composite z-score in test [4] and in test [10] were 0.938 (inactive) and 0.02, respectively.

Turning to `O=C(C1N=C(c2ccc(OCCCO)cc2)N(c2ccccc2)O1)N1CCOCC1` (stereo not given), the z-score in [1] is 0.55; in test [2] it was -1.3 (inactive); in test [3] it was 0.466 (inactive); in test [5] it was -0.91 (inactive); in test [6] it was -1 (inactive); in test [7], 1.42 (inactive). In addition, the z-score in test [8] was 1.92 (inactive); in test [9] it was 2.12. Also, the composite z-score is -1.09 (inactive) in [4] and -0.163 in test [10].

Regarding `COCCCN1C(=O)[C@@]2(c3ccc([N+](=O)[O-])cc3)CC(=O)N(C3CCCCC3)[C@@H]2c2ccc(CO)cc21`, the z-score in test [1] is -0.207; in test [2] it was 1.12 (inactive); in test [3] it was -0.559 (inactive); in test [5], 0.158 (inactive); in test [6] it was 0.0091 (inactive); in test [7], -0.0215 (inactive). Also, the z-score in test [8] was -0.13 (inactive); in [9] it was -0.837. Further, the results for the composite z-score in [4] and in test [10] were -26.4 (active) and -0.37, respectively.

Consider `O=C(NCC(F)(F)F)[C@@H]1c2ccccc2C(=O)N(C2CCCCC2)[C@H]1c1ccc(CO)cc1`, for which the z-score in test [1] is -0.501; in test [2] it was 0.804 (inactive); in [3], -0.435 (inactive); in [5], -0.255 (inactive); in test [6], 1.11 (inactive); in test [7] it was -0.0514 (inactive). The z-score is -0.335 (inactive) in [8] and 0.538 in [9]. Besides, the composite z-score in test [4] is 0.843 (inactive); in test [10], 0.056.

Regarding `C=C/C=C/[C@H]1C(=C)CN([C@@H](Cc2ccccc2)C(=O)OC)[C@@H]1[C@H](O)Cc1ccccc1`, the z-score in test [1] is 0.28; in test [2], -1.91 (inactive); in test [3], 0.883 (inactive); in test [5], 0.531 (inactive); in [6], -0.609 (inactive); in test [7], 0.701 (inactive). In addition, the z-score in test [8] is 0.595 (inactive); in test [9] it was 0.73. The composite z-score is -1.09 (inactive) in [4] and 0.643 in test [10].

For `O=C1O[C@H](c2ccccc2)[C@H](c2ccccc2)N2[C@H]1[C@@H](C(=O)O)[C@]1(C(=O)Nc3ccc(C#CC4=CCCCC4)cc31)[C@H]2c1ccccc1OCCO`, the z-score is -1.19 in [1]; -1.17 (inactive) in test [2]; -5.12 (inactive) in test [3]; 2.36 (inactive) in test [5]; 1.73 (inactive) in test [6]; -0.0532 (inactive) in test [7]. Besides, the z-score in test [8] was 0.0958 (inactive); in test [9], -6.63. In addition, the composite z-score in test [4] is -6.35 (inactive); in [10], -0.102.

`CCOc1cc(C(O)C2C=CC3C(=O)N(c4ccccc4)C(=O)C3N2Nc2ccccc2)ccc1O` (stereo not given): the z-score in test [1] is -0.147; in [2] it was -2.46 (inactive); in test [3], -1.07 (inactive); in [5], 1.1 (inactive); in [6], 1.16 (inactive); in [7], -0.345 (inactive). Further, the z-score is -0.649 (inactive) in [8] and -0.0963 in test [9]. The values for the composite z-score in test [4] and in [10] were 0.392 (inactive) and -0.189, respectively.

On to `CC(=O)NCCCC[C@@H]1NC(=O)[C@@H]2C[C@H](C(=O)NCCCCCCNC(=O)CS)[C@H](c3cccc(OCCO)c3)N2C1=O`, for which the z-score in test [1] was -0.396; in test [2] it was 0.174 (inactive); in test [3] it was -0.449 (inactive); in [5] it was 0.752 (inactive); in test [6], -0.407 (inactive); in test [7], 0.293 (inactive). Besides, the z-score in [8] was 0.367 (inactive); in [9] it was -1.05. In addition, the results for the composite z-score in [4] and in [10] were -0.424 (inactive) and -0.0791, respectively.

As to `COc1cc2c(cc1O)C=[N+](Cc1cccc(OC(F)(F)F)c1)CC2`, the z-score was -0.935 in test [1]; 0.165 (inactive) in [2]; -0.682 (inactive) in [3]; -0.531 (inactive) in [5]; -0.957 (inactive) in [6]; 0.0214 (inactive) in [7]. The z-score in test [8] is 0.569 (inactive); in test [9], -1.25. The values for the composite z-score in [4] and in test [10] were -3.35 (inactive) and -0.259, respectively.

`CC(C)(C)OC(=O)CC[C@@]12N=C(c3ccc(OCCCO)cc3)O[C@@H]1c1ccccc1N(CCS(=O)(=O)c1ccccc1)C2=O`: the z-score in test [1] is -0.223; in test [2], 0.508 (inactive); in test [3] it was -1.95 (inactive); in test [5], 0.218 (inactive); in test [6], 1.44 (inactive); in test [7], 1.25 (inactive). Besides, the z-score in [8] is 1.56 (inactive); in test [9] it was -0.835. The composite z-score in test [4] was -0.298 (inactive); in test [10] it was 0.0801.
